Results: PubChem BioAssay (NCATS)
Inconclusive results are not listed. Where a call stands in place of a potency, no number is given. Values without a mark were called inactive. Calls of active or inactive are those of the source. Unless noted, calls follow the shape of the dose curve; as a rule, active = well fitted curve in the direction sought with a large enough effect in the repeat runs; inconclusive = weak or mixed curves; inactive = no such curve, though single readings can be large; an effect the other way counts as inactive or inconclusive.

Assays:
[1] = A High-Content qHTS Against Drug Library for the Identification of Small Molecules that Inhibit DYT1 Early Onset Primary Dystonia-Associated Cell Pathology (AID 1645839; calls by dose curve; also: series mostly up to about 46 µM)
In short: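 High-content imaging quantified EGFP-TorsinA mislocalization in HEK293-derived cells inducibly expressing DYT1 mutant torsinA, after 48 h exposure to compound given together with tetracycline induction. Cell count served as a toxicity channel alongside %pathology.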

[2] = target: Cytochrome P450 2D6 (Homo sapiens) (UniProt P10635); experiment: Cytochrome P450 family 2 subfamily D member 6 (CYP2D6) small molecule antagonists: luciferase biochemical (cell-free) qHTS assay (AID 1645840); also: nearly all actives have a fitted effect of over 55% in size; also: potency is read from the fitted curve at half-maximal effect; as to activity change, negative = inhibition: series mostly up to about 57 µM
In short: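 P450-Glo CYP2D6 system: proluciferin substrate converted by enzyme to luciferin, read by luminescence proportional to activity. Enzyme-substrate mix with compound 10 min at room temperature, then NADPH regeneration 1 h before detection reagent.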

[3] = target: Cytochrome P450 2C9 (Homo sapiens) (UniProt P11712); experiment: Cytochrome P450 family 2 subfamily C member 9 (CYP2C9) small molecule antagonists: luciferase biochemical (cell-free) qHTS assay (AID 1645842); also: nearly all actives have a fitted effect of over 55% in size; also: potency is read from the fitted curve at half-maximal effect; as to activity change, negative = inhibition: series mostly up to about 57 µM
In short: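 P450-Glo CYP2C9 system: proluciferin substrate with enzyme in mix containing 0.4% BSA, 10 min at room temperature, then NADPH regeneration solution added and incubated 1 h at 37C. Detection reagent stopped reaction; luminescence read after 20 min as RLU.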

[4] = target: N-terminal Xaa-Pro-Lys N-methyltransferase 1 (Homo sapiens) (UniProt Q9BV86); experiment: Confirmatory qHTS for Inhibitors of N-terminal methyltransferase 1 (NTMT1): MTaseGlo Assay (AID 1645874; active = well fitted curve in the direction sought with a large enough effect; an effect the other way counts as inactive or inconclusive; also: nearly all actives have a fitted effect of over 65% in size; also: potency is read from the fitted curve at half-maximal effect;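 as to activity change, negative = inhibition: luminescence from SAH made as NTMT1 methylates SPKRIA peptide using SAM; series mostly up to about 100 µM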)
In short: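 Inhibition was derived from luminescence after SAH-to-ATP conversion, scaled between no-enzyme and DMSO wells, then fitted by 4-parameter Hill. Conditions: 125 nM NTMT1, 100 uM SAM, 1 uM SPKRIA, 30 min RT.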

Sequence of Cytochrome P450 2C9 (Homo sapiens) (P11712 whole entry, looked up): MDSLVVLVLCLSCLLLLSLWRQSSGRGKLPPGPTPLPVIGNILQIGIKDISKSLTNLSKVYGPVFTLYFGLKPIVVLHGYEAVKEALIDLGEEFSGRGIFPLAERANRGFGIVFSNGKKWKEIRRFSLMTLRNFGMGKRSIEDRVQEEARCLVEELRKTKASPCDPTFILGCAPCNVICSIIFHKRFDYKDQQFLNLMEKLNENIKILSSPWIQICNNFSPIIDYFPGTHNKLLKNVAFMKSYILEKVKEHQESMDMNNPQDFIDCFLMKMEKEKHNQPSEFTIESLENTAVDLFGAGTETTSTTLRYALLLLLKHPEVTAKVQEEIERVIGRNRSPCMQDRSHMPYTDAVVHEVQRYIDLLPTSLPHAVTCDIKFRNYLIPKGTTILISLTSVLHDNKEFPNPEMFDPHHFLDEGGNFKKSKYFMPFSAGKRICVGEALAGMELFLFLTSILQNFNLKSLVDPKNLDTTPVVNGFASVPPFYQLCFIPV
Sequence of Cytochrome P450 2D6 (Homo sapiens) (P10635 whole entry, looked up): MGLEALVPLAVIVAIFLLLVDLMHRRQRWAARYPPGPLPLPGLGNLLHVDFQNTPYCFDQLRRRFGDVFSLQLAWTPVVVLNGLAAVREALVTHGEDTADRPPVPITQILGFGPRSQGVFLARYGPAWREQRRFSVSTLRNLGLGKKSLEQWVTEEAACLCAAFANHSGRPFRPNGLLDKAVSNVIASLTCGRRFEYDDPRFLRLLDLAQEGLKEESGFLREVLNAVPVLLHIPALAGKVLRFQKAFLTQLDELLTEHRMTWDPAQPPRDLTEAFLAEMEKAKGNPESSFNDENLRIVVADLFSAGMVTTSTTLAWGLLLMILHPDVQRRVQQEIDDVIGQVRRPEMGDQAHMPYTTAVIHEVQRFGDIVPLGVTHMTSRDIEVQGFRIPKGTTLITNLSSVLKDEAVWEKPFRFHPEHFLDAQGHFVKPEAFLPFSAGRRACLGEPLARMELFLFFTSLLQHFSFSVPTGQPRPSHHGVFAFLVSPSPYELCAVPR
Sequence of N-terminal Xaa-Pro-Lys N-methyltransferase 1 (Homo sapiens) (Q9BV86 whole entry, looked up): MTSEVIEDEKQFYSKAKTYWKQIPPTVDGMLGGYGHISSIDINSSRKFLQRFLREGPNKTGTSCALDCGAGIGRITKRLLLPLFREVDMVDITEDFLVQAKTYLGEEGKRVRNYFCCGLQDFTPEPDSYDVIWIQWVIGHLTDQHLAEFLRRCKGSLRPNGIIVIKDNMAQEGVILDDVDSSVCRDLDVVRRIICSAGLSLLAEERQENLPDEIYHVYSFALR

CO/N=C(\C(=O)O)c1csc(NC(=O)CCl)n1
Potency [1]: inactive | Potency [2]: inactive | Potency [3]: inactive

O=C(COCCOCCOCC(=O)Nc1c(I)cc(I)c(C(=O)O)c1I)Nc1c(I)cc(I)c(C(=O)O)c1I
Potency [1]: inactive | Potency [2]: inactive | Potency [3]: inactive

CC1(C)S[C@@H]2[C@H](NC(=O)C(c3ccccc3)S(=O)(=O)O)C(=O)N2[C@H]1C(=O)O (stereo not given in full)
Potency [1]: inactive | Potency [2]: inactive | Potency [3]: inactive

CO/N=C(/C(=O)N[C@@H]1C(=O)N2C(C(=O)OCOC(=O)C(C)(C)C)=C(C)CS[C@H]12)c1csc(N)n1
Potency [1]: inactive | Potency [2]: inactive | Potency [3]: 17.4 µM (active)

O=C1c2ccccc2CCc2ccccc21
Potency [1]: inactive | Potency [2]: inactive | Potency [3]: inactive

NC(=O)NS(=O)(=O)c1ccc(Cl)cc1
Potency [1]: inactive | Potency [2]: inactive | Potency [3]: inactive

O=C(C1CCCCC1)N1CC(=O)N2CCCc3ccccc3C2C1 (stereo not given)
Potency [1]: inactive | Potency [2]: inactive | Potency [3]: 6.17 µM (active)

CN1C(=O)c2ccccc2C1=O
Potency [1]: inactive | Potency [2]: inactive | Potency [3]: inactive

CC(=O)O[C@@H]1CC2C3CCc4cc(OC(=O)c5ccccc5)ccc4C3CCC2(C)[C@H]1OC(C)=O (stereo not given in full)
Potency [1]: inactive | Potency [2]: inactive | Potency [3]: inactive

COc1cc(S(N)(=O)=O)cc(C(=O)O)c1OC
Potency [1]: inactive | Potency [2]: inactive | Potency [3]: inactive

CCC1(c2cnc[nH]2)Cc2ccccc2C1
Potency [1]: inactive | Potency [2]: 0.309 µM (active) | Potency [3]: 0.871 µM (active)

COc1cc(C=O)ccc1O
Potency [1]: inactive | Potency [2]: inactive | Potency [3]: inactive

CC(=O)N(c1onc(C)c1C)S(=O)(=O)c1ccc(N)cc1
Potency [1]: inactive | Potency [2]: inactive | Potency [3]: inactive

CCn1ccc(NS(=O)(=O)c2ccc(N)cc2)nc1=O
Potency [1]: inactive | Potency [2]: inactive | Potency [3]: inactive

CCc1cc(S(=O)(=O)O)c2cc(C(C)C)cccc1-2
Potency [1]: inactive | Potency [2]: inactive | Potency [3]: inactive

Cc1cnc(NS(=O)(=O)c2ccc(N)cc2)nc1
Potency [1]: inactive | Potency [2]: inactive | Potency [3]: inactive

CN1C(CSCC(F)(F)F)Nc2cc(Cl)c(S(N)(=O)=O)cc2S1(=O)=O (stereo not given)
Potency [1]: inactive | Potency [2]: inactive | Potency [3]: inactive

COC(=O)/C=C\C(=O)OC
Potency [1]: inactive | Potency [2]: inactive | Potency [3]: inactive

COC(=O)c1cc(S(N)(=O)=O)ccc1OC
Potency [1]: inactive | Potency [2]: inactive | Potency [3]: inactive

C=CCOc1cc(Cl)ccc1C(=O)NCCN(CC)CC
Potency [1]: inactive | Potency [3]: inactive

Nc1c(NC/C=C\COc2cc(CN3CCCCC3)ccn2)c(=O)c1=O
Potency [1]: inactive | Potency [3]: inactive

CN1Cc2cc(C(=O)N3CCC(C4CCNCC4)CC3)ccc2NC(CC(=O)O)C1=O (stereo not given)
Potency [1]: inactive | Potency [2]: inactive | Potency [3]: inactive

Cc1nc(C2CCCCC2)c(-c2ccc(S(N)(=O)=O)c(F)c2)o1
Potency [1]: inactive | Potency [3]: 2.19 µM (active)

N#CSCC(=O)O
Potency [1]: inactive | Potency [3]: inactive

O=C1OC2(c3ccccc31)c1cc(I)c(O)c(I)c1Oc1c2cc(I)c(O)c1I
Potency [1]: inactive | Potency [2]: 17.4 µM (active) | Potency [3]: 19.5 µM (active) | Potency [4]: 1.9 µM (active)

COc1ccc2cc(C=O)ccc2c1
Potency [1]: inactive | Potency [3]: 12.3 µM (active)

C1=CC2C3C=CC(C3)C2C1 (stereo not given)
Potency [1]: inactive | Potency [3]: inactive

NC(=O)COCCN1CCN(C(c2ccccc2)c2ccc(Cl)cc2)CC1 (stereo not given)
Potency [1]: inactive | Potency [3]: inactive

CC(C)C(=O)Nc1cccc(C(F)(F)F)c1
Potency [1]: inactive | Potency [2]: inactive | Potency [3]: inactive

CCCOc1ccc2c(c1)CC[C@@H]1[C@@H]2CC[C@]2(C)C(OC)CC[C@@H]12 (stereo not given in full)
Potency [1]: inactive | Potency [3]: 19.5 µM (active)

O=C(c1cc(O)c(O)c(O)c1)c1ccc(O)c(O)c1O
Potency [1]: inactive | Potency [3]: inactive

CN1CCCN=C1/C=C/c1cccs1
Potency [1]: inactive | Potency [4]: inactive

CC(=O)Nc1ccn(C2COC(COC(=O)c3ccccc3)O2)c(=O)n1 (stereo not given)
Potency [1]: inactive | Potency [2]: inactive | Potency [3]: inactive

NCC[C@H](O)C(=O)N[C@@H]1C[C@H](N)[C@@H](O[C@H]2O[C@H](CN)[C@@H](O)[C@H](O)[C@@H]2O)[C@H](O)[C@@H]1O[C@H]1O[C@H](CO)[C@@H](O)[C@H](N)[C@@H]1O
% pathology change, negative = correction [1]: -0.271% [at 0.369 µM] | activity change, negative = inhibition [2]: 10.7% [at 0.91 µM] | activity change, negative = inhibition [3]: 1.19% [at 0.91 µM]

CO/N=C(/C(=O)N[C@@H]1C(=O)N2C(C(=O)[O-])=C(C[n+]3ccn4ncccc43)CS[C@H]12)c1nsc(N)n1
Potency [1]: inactive | Potency [3]: inactive

CCOc1c(N2CCOCC2)cnn(C)c1=O
Potency [1]: inactive | Potency [3]: inactive

CCCCOC(=O)CCCCCCCCC(=O)OCCCC
Potency [1]: inactive | Potency [2]: inactive | Potency [3]: 19 µM (active)
